Shown are actives, neighbours in structure and some others; about 19% of the full set was active somewhere.
IL-1B inflam inh: qHTS for Inhibitors of Inflammasome Signaling: IL-1-beta AlphaLISA Primary Screen; THP-1 LPS/ATP IL-1B secretion, AlphaLISA, 16 h; active compounds read low; activity change, % at 57.5 µM; 360,000 tested, 4.7% active; AID 743279, 2014; in the data active = activity change below about -50%; inconclusive = mostly about -30% to -49%
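Secreted IL-1B measured by AlphaLISA bead assay after 16 h compound exposure of THP-1 cells; compounds (final up to 57.5 uM) added 1 h before LPS (250 ng/mL) and ATP (1.25 mM) stimulation; lower signal means less secretion.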
DT40 TDP1 CPT: qHTS for Inhibitors of human tyrosyl-DNA phosphodiesterase 1 (TDP1): qHTS in cells in presence of CPT. chicken DT40 Tdp1-/-;hTDP1 cells + 20 nM CPT, ATP luminescence, 48 h. Potency, µM (top dose mostly 46.2 µM), for inactives: at the top dose activity change, negative = growth inhibition, actives largely listed as inhibitors. 420,000 tested, 12% active. AID 686979, 2013; also: potency is read from the fitted curve at half-maximal effect; nearly all actives have a fitted effect of over 55% in size
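Chicken DT40 Tdp1-/- cells complemented with human TDP1, 400 cells/well, exposed to compounds plus 20 nM camptothecin for at least 48 h at 37 C; viability read as ATP content by CellTiter-Glo luminescence.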
HT1080NT lethal: qHTS for induction of synthetic lethality in tumor cells producing 2HG: qHTS for the HT-1080-NT fibrosarcoma cell line; Potency, µM (series often up to 46.1 µM), inactives show at the top dose activity, negative = less viability, actives largely listed as cytotoxic; 360,000 tested, 1.6% active; HT-1080-NT fibrosarcoma viability, CellTiter-Glo ATP luminescence, 48 h;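 also: NT is the 2HG producing partner of a matched IDH1 knockdown line; potency is read from the fitted curve at half-maximal effect; 0% = DMSO-treated cells and -100% = media-only wells without cells; nearly all actives have a fitted effect of over 55% in size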
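Toxicity toward the 2HG-producing NT line was scored as %Activity, normalised to DMSO and no-cell wells, from CellTiter-Glo luminescence after 48 hours' treatment.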
HT1080 IDH1KD tx: qHTS for induction of synthetic lethality in tumor cells producing 2HG: qHTS for the HT-1080-IDH1KD cell line; HT-1080 IDH1 knockdown viability, ATP luminescence, 48 h; Potency, µM (titrated, usually from 46.1 µM), for the others: at the top dose activity, negative = toxicity, actives largely listed as cytotoxic; 360,000 tested, 2% active; AID 686971, 2013;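 also: potency is read from the fitted curve at half-maximal effect; 0% = DMSO wells and -100% = cell-free medium wells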
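Cytotoxicity counter-line: IDH1KD HT-1080, 48 h, CellTiter-Glo. Curves classed by r2, magnitude and activity.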
TDP1 cell noCPT: qHTS for Inhibitors of human tyrosyl-DNA phosphodiesterase 1 (TDP1): qHTS in cells in absence of CPT; Potency, µM (top dose mostly 46.2 µM), inactives show at the top dose activity change, negative = growth inhibition, usual class: inhibitors; 420,000 tested, 15% active; DT40 Tdp1-/- hTDP1 cells, no CPT, ATP luminescence, 48 h; AID 686978, 2013; also: potency is read from the fitted curve at half-maximal effect; nearly all actives have a fitted effect of over 55% in size
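Growth of hTDP1-complemented DT40 Tdp1-knockout cells is measured by ATP luminescence after at least 48 hr compound exposure at 37 °C, with DMSO substituting for the 20 nM CPT used in the parallel screen.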
* = called active by the depositor; [ ] = another dose, or the depositor's remark. Unless noted, calls follow the shape of the dose curve; as a rule, active = well fitted curve in the direction sought with a large enough effect; inconclusive = small, poorly fitted or top-dose-only effect, or another doubt; inactive = no such curve, though single readings can be large; an effect the other way counts as inactive or inconclusive. Unless noted, % is scaled to controls: 0 for no effect and ±100 for the full control effect.

Results for CC1(CCl)CN1S(=O)(=O)c1ccccc1 (stereo not drawn) ?
IL-1B inflam inh: -28; DT40 TDP1 CPT: 18µM*; HT1080NT lethal: -19%; HT1080 IDH1KD tx: inconclusive; TDP1 cell noCPT: inconclusive

Results for COc1ccc2c(c[n+](C)c3c4cc5c(cc4ccc23)OCO5)c1OC ?
DT40 TDP1 CPT: 1.3µM*; TDP1 cell noCPT: 1.3µM*

How did C[n+]1c2cc(N)ccc2cc2ccc(N)cc21 do in these assays?
IL-1B inflam inh: -108*; DT40 TDP1 CPT: 3.7µM*; HT1080NT lethal: 2.3µM*; HT1080 IDH1KD tx: 2.3µM*; TDP1 cell noCPT: 2.9µM*

What do the screens show for `CCN(CCO)CCn1c(Cc2ccccc2)nc2c1c(=O)n(C)c(=O)n2C`?
DT40 TDP1 CPT: -10%; TDP1 cell noCPT: -14%

How did NNc1ccccc1 do in these assays?
DT40 TDP1 CPT: -13%; TDP1 cell noCPT: 1%

Results for CCOC(=O)N1CCN(CC(O)COCCC23CC4CC(CC(C4)C2)C3)CC1 (stereo not drawn) ?
IL-1B inflam inh: -4; DT40 TDP1 CPT: 12µM*; HT1080NT lethal: -25%; HT1080 IDH1KD tx: -18%; TDP1 cell noCPT: 29µM*

How did COc1ccc(OC)c(CC(=O)O)c1 do in these assays?
IL-1B inflam inh: 2; DT40 TDP1 CPT: 0%; HT1080NT lethal: 6%; HT1080 IDH1KD tx: 0%; TDP1 cell noCPT: -1%

What do the screens show for `Cn1cccc1/C=C1\C(=O)NC(=O)N(Cc2ccco2)C1=O`?
IL-1B inflam inh: 79; DT40 TDP1 CPT: 9.2µM*; HT1080NT lethal: -11%; HT1080 IDH1KD tx: -9%; TDP1 cell noCPT: inconclusive

How did CN(C)Cc1c[nH]c2cc([N+](=O)[O-])ccc12 do in these assays?
IL-1B inflam inh: -6; DT40 TDP1 CPT: -2%; HT1080NT lethal: 5%; HT1080 IDH1KD tx: -9%; TDP1 cell noCPT: -3%

Results for CC(C)OP(=O)(OC(C)C)C(NCc1ccccc1)c1ccccc1 (stereo not drawn) ?
IL-1B inflam inh: -19; DT40 TDP1 CPT: inconclusive; HT1080NT lethal: 1%; HT1080 IDH1KD tx: 1%; TDP1 cell noCPT: 23µM*

Results for c1cc2c3c(cccc3c1)CC2 ?
DT40 TDP1 CPT: -5%; TDP1 cell noCPT: -24%

What do the screens show for `Cc1cccc(N2C(=O)NC(=O)C3(Cc4cc(C)ccc4N(C)C3)C2=O)c1` (stereo not drawn)?
IL-1B inflam inh: 45; DT40 TDP1 CPT: 1%; HT1080NT lethal: 3%; HT1080 IDH1KD tx: 4%; TDP1 cell noCPT: inconclusive

Results for O=C1CC2OCC=C3CN4CC[C@]56c7ccccc7N1[C@H]5[C@H]2C3C[C@H]46 (stereo partly drawn) ?
TDP1 cell noCPT: -8%

Results for COc1ccc(CCNCc2cc(OC)cc(OC)c2)cc1 ?
IL-1B inflam inh: -51*; DT40 TDP1 CPT: inconclusive; HT1080NT lethal: -10%; HT1080 IDH1KD tx: -8%; TDP1 cell noCPT: inconclusive

What do the screens show for `C[C@@H](Cc1cccc(C(F)(F)F)c1)NCCCc1ccccc1`?
DT40 TDP1 CPT: 13µM*; TDP1 cell noCPT: 13µM*

How did CCOC(=O)C1(c2ccccc2)CCN(CC(=O)Nc2ccc(C)cc2)CC1 do in these assays?
IL-1B inflam inh: 10; DT40 TDP1 CPT: inconclusive; HT1080NT lethal: 7%; HT1080 IDH1KD tx: 1%; TDP1 cell noCPT: inconclusive

Results for CCOC(=O)C1(CCOc2ccccc2)CCN(Cc2cccc(O)c2)CC1 ?
IL-1B inflam inh: -86*; DT40 TDP1 CPT: inconclusive; HT1080NT lethal: inconclusive; HT1080 IDH1KD tx: inconclusive; TDP1 cell noCPT: inconclusive

Results for O=[N+]([O-])c1ccc2c(c1)C(c1ccccc1)=NCCN2 ?
IL-1B inflam inh: -15; DT40 TDP1 CPT: -10%; HT1080NT lethal: -21%; HT1080 IDH1KD tx: -19%; TDP1 cell noCPT: -27%

Results for FC(F)(F)c1ccccc1N1CC1c1ccncc1 (stereo not drawn) ?
IL-1B inflam inh: 16; DT40 TDP1 CPT: -28%; HT1080NT lethal: -5%; HT1080 IDH1KD tx: -4%; TDP1 cell noCPT: -1%

How did CN(Cc1ccccc1)C(=O)c1ccc(NC(=O)C2CCN(C(=O)OC(C)(C)C)CC2)cc1 do in these assays?
IL-1B inflam inh: 46; DT40 TDP1 CPT: 23µM*; HT1080NT lethal: -19%; HT1080 IDH1KD tx: -22%; TDP1 cell noCPT: 15µM*

What do the screens show for `Cc1ccc(N)cc1N`?
IL-1B inflam inh: -23; DT40 TDP1 CPT: 4%; HT1080NT lethal: 24%; HT1080 IDH1KD tx: 2%; TDP1 cell noCPT: 6%

How did C[C@H]1CC[C@@H]2[C@@H](C)[C@H]3[C@H](C[C@H]4[C@@H]5CC=C6C[C@@H](O[C@@H]7O[C@H](CO)[C@H](O)[C@H](O[C@@H]8O[C@H](CO)[C@@H](O)[C@H](O)[C@H]8O)[C@H]7O[C@@H]7O[C@@H](C)[C@H](O)[C@@H](O)[C@H]7O)CC[C@]6(C)[C@H]5CC[C@]34C)N2C1 do in these assays?
IL-1B inflam inh: -98*; DT40 TDP1 CPT: 15µM*; HT1080NT lethal: 3%; HT1080 IDH1KD tx: -11%; TDP1 cell noCPT: inconclusive

How did C[n+]1c2cc(N)ccc2cc2ccc(N)cc21 (tested in a mixture with another compound) do in these assays?
DT40 TDP1 CPT: 2.1µM*; TDP1 cell noCPT: 1.8µM*

How did Cc1ccc(S(=O)(=O)N(CC(=O)NCCSc2ccc(Cl)cc2)c2ccccc2C)cc1 do in these assays?
DT40 TDP1 CPT: 21µM*; TDP1 cell noCPT: 23µM*

Results for CC(C)N1CCN(Cc2cc3c(cc2Cl)OCO3)CC1CCO (stereo not drawn) ?
IL-1B inflam inh: 6; DT40 TDP1 CPT: inconclusive; HT1080NT lethal: 5%; HT1080 IDH1KD tx: 12%; TDP1 cell noCPT: -9%

What do the screens show for `COc1ccccc1N1CCN(C(=O)CCC(=O)Nc2nnc(CC(C)C)s2)CC1`?
IL-1B inflam inh: 25; DT40 TDP1 CPT: inconclusive; HT1080NT lethal: 13%; HT1080 IDH1KD tx: 6%; TDP1 cell noCPT: -18%

Results for O=C(O)C(Br)CBr (stereo not drawn) ?
IL-1B inflam inh: -11; DT40 TDP1 CPT: -8%; HT1080NT lethal: inconclusive; HT1080 IDH1KD tx: 9%; TDP1 cell noCPT: inconclusive
